# From the OligoGym collection
# Tests used:
# Assay in all cases: pooled miR-30 sensor sort-seq; sequence = guide strand
# Settings in all cases: shRNA
# RHOH = biological target: RHOH
# RHOF = biological target: RHOF
# RGS9 = biological target: RGS9
# RNPC3 = biological target: RNPC3
# RPS6KA5 = biological target: RPS6KA5
# RTTN = biological target: RTTN
# RYR2 = biological target: RYR2
# SASH1 = biological target: SASH1
# SASH3 = biological target: SASH3
# SCAF4 = biological target: SCAF4
# SC5DL = biological target: SC5DL
# SCGB1D4 = biological target: SCGB1D4
# SCN4A = biological target: SCN4A
# SDHAF1 = biological target: SDHAF1
# SDR9C7 = biological target: SDR9C7
# SEC11C = biological target: SEC11C
# Further: reference of the scale not given here.
sequence,measurement,setting,value
TTGATGGAGAAGAGCCTCCTTC,sensor-assay potency score (higher = more potent),RHOH,-0.911
AAGGTCTCGGAGGTGAAGCGCA,sensor-assay potency score (higher = more potent),RHOH,-0.81
TAGGTGATGGGCTCCAGCTGGG,sensor-assay potency score (higher = more potent),RHOF,-0.461
TTTCTTTTTGATATTTCGCTTG,sensor-assay potency score (higher = more potent),RGS9,-0.178
AATTTCACCAATCCACTTGTTC,sensor-assay potency score (higher = more potent),RHOH,-0.62
TTCTTTTTGATATTTCGCTTGG,sensor-assay potency score (higher = more potent),RGS9,-0.579
TTCTTCAAGTTCAGGAATGAGT,sensor-assay potency score (higher = more potent),RHOH,-0.86
TCGAGCAAACTGAACCACCATG,sensor-assay potency score (higher = more potent),RNPC3,-1.27
TTCATCTCGAATGACTGGCTTA,sensor-assay potency score (higher = more potent),RPS6KA5,0.378
TTAATAACCAGCTCTCTTCTGT,sensor-assay potency score (higher = more potent),RTTN,0.265
TTCAGGAGTAACTTCAACCAAA,sensor-assay potency score (higher = more potent),RTTN,-0.732
TAAGTTGTAATTGCGCTCCTGT,sensor-assay potency score (higher = more potent),RYR2,0.62
TATTCGAGACACATCTACCTTC,sensor-assay potency score (higher = more potent),RYR2,0.298
TTTCGTAGCATCCTGAGTCTCG,sensor-assay potency score (higher = more potent),SASH1,0.799
TTGAAGTCTTCCAGTGTCTGGT,sensor-assay potency score (higher = more potent),SASH3,0.225
TAATGTACAATAACTCTTGAGT,sensor-assay potency score (higher = more potent),SASH1,-0.698
TTGTTCTACTTCCATTTCCTGC,sensor-assay potency score (higher = more potent),SCAF4,-0.925
TTGAATGAGCCGCCAATCCTAT,sensor-assay potency score (higher = more potent),SC5DL,-0.95
TATTTTTTAGACATTCTCTTTC,sensor-assay potency score (higher = more potent),SASH1,-0.235
TACTATTTGAACTACATGCTTA,sensor-assay potency score (higher = more potent),SCAF4,0.0032
TTCTGGAATGTTATCATCCAGA,sensor-assay potency score (higher = more potent),SASH3,-1.05
TTGAAGAATTAACCATTCCTGA,sensor-assay potency score (higher = more potent),SC5DL,-0.422
TTGAGCTTGAGTGAGTCTGTGT,sensor-assay potency score (higher = more potent),SASH1,0.495
TAACTCTTGAGTCTGTTACTTT,sensor-assay potency score (higher = more potent),SASH1,-0.488
TAGGGTTTTTAGACTGACCTGA,sensor-assay potency score (higher = more potent),SASH3,0.692
TTTACTATGTATCTTGACTGTA,sensor-assay potency score (higher = more potent),SC5DL,-0.0112
TATCATTATCATACCAACGTTG,sensor-assay potency score (higher = more potent),SC5DL,-0.725
TTTCATTAATGCATGATCGAAG,sensor-assay potency score (higher = more potent),SC5DL,-0.355
TTGAGCAGGAGGGTGGATGTGT,sensor-assay potency score (higher = more potent),SASH3,-0.276
TTATTAAGCACAATGATTCTTA,sensor-assay potency score (higher = more potent),SC5DL,-0.0651
TTTTAGGTTAATCCGATCCAGG,sensor-assay potency score (higher = more potent),SASH1,-1.32
TTGTCTGAAACAGCTGAGCCAC,sensor-assay potency score (higher = more potent),SCAF4,-1.31
TTACTATGTATCTTGACTGTAT,sensor-assay potency score (higher = more potent),SC5DL,0.237
TATATGGTAAGGTAGACTCTGA,sensor-assay potency score (higher = more potent),SC5DL,-0.406
TAGCTTTCCGAGTCTTGCCGTT,sensor-assay potency score (higher = more potent),SASH1,-0.384
TAGTACTGCAAACACTTGCAGT,sensor-assay potency score (higher = more potent),SCAF4,-0.842
TAAAAAAATAGTAATCTGCAAC,sensor-assay potency score (higher = more potent),SC5DL,-0.802
TTTTAGACTGACCTGAAACATT,sensor-assay potency score (higher = more potent),SASH3,-1.36
TAACCTCTTAAACTTCACCGAC,sensor-assay potency score (higher = more potent),SASH1,-0.612
TGACCATCTGTAATCAGCCTTG,sensor-assay potency score (higher = more potent),SASH3,-0.932
TGATCTGGATCACATCTCCTTT,sensor-assay potency score (higher = more potent),SASH3,-1.14
TAGTCCAGCAGCAGCTCGGCGG,sensor-assay potency score (higher = more potent),SASH3,-1.4
TTGGCAAAATCCTTGAAGCTGC,sensor-assay potency score (higher = more potent),SASH3,-0.67
TTGACCATCATCATTAGCTGAA,sensor-assay potency score (higher = more potent),SASH1,0.388
TTCAGGTACAATCTGAGGGGGC,sensor-assay potency score (higher = more potent),SASH1,-0.224
AAGACTAATAGCTTGTCGGAAG,sensor-assay potency score (higher = more potent),SC5DL,-1
TAAACTTAATCTCTCGACGGAC,sensor-assay potency score (higher = more potent),SC5DL,-0.573
TAGATGAACTTGAACGTGCCGA,sensor-assay potency score (higher = more potent),SASH1,0.105
TTGACCATCTGTAATCAGCCTT,sensor-assay potency score (higher = more potent),SASH3,0.123
TAGCTTTTACCAAAGTTCCTGG,sensor-assay potency score (higher = more potent),SASH3,-0.621
TTAACCAAGATGTACAGACTTA,sensor-assay potency score (higher = more potent),SC5DL,-0.113
TAGTTGTCAATTTCTGAGGTTC,sensor-assay potency score (higher = more potent),SASH1,-0.0207
TAACTGAGCTGTGATAGCCTGA,sensor-assay potency score (higher = more potent),SCAF4,-0.339
ATCATCTTGCCCATCTTCCTGT,sensor-assay potency score (higher = more potent),SASH3,-0.431
TTCACTTCCAACTTGGCTGCAA,sensor-assay potency score (higher = more potent),SCGB1D4,1.11
TTCAGAACCATCTCTGCTGTGA,sensor-assay potency score (higher = more potent),SCN4A,0.403
ATGCGCAGCACGTCGGACCGCG,sensor-assay potency score (higher = more potent),SDHAF1,-1.11
TTGTAGTCAGCTGTGCTGCAGA,sensor-assay potency score (higher = more potent),SCN4A,-0.246
TTAGGATGAAATCTGTCACAGG,sensor-assay potency score (higher = more potent),SDR9C7,-0.552
TAGTCATTCATTATTATGGTGA,sensor-assay potency score (higher = more potent),SEC11C,-0.647
